High-throughput results (PubChem)
Pf Dd2 inh: blocks growth of Plasmodium falciparum Dd2 parasites. P. falciparum Dd2 growth, SYBR Green, 72 h; active compounds read low. activity change, % at 10 µM. 94,000 tested, 2.3% active. AID 1159554; in the data active means activity change below about -80%
C diff HTS: C. difficile growth inhibition | AID 1259249 | growth activity, negative = inhibition, % at 16 µg/mL (by protocol) | Clostridium difficile clinical isolate growth, OD600, 24 h; active compounds read low | 86,000 tested, 0.25% active;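 active means mean growth activity at or below -80% and every replicate also at or below -80%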;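 further: 0% = DMSO wells and -100% = levofloxacin 16 µg/mL wells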
Active calls of the source: *; . = no result shown. This is a sample that favours compounds with a hit; in the whole collection about 2.4% have one here.

SMILES | Pf Dd2 inh | C diff HTS
CCCN(C)C[C@@H]1Oc2cc(C#Cc3cccc(F)c3)ccc2S(=O)(=O)N([C@H](C)CO)C[C@@H]1C | . | 6
C[C@@H]1CN([C@@H](C)CO)C(=O)c2cc(C#CC3(O)CCCC3)cnc2O[C@@H]1CN(C)C(=O)C1CC1 | 51 | .
C[C@H](CO)N1C[C@H](C)[C@H](CN(C)C(=O)NC2CCCCC2)OCCCC[C@H](C)Oc2ccc(NC(=O)C3CCCCC3)cc2C1=O | -60 | 9
CC(=O)N(C)C[C@H]1Oc2cc(C#Cc3ccncc3)ccc2S(=O)(=O)N([C@H](C)CO)C[C@H]1C | 3 | 8
C[C@H](CO)N1C[C@H](C)[C@@H](CN(C)C(=O)c2ccncc2)OCCCC[C@H](C)Oc2ccc(NC(=O)c3ccccc3)cc2C1=O | 4 | -5
COc1ccc2c3c(n(C)c2c1)[C@H](CO)N(Cc1ccccc1OC)CC31CCN(CC2CC2)CC1 | -66 | 15
CCC#CCN(Cc1ccccc1Br)[C@H](/C=C/c1ccccc1)[C@@H](O)Cc1ccccc1 | . | -9
COc1ccc(S(=O)(=O)N(C)C[C@H]2OCCCC[C@H](C)Oc3ccc(NS(=O)(=O)c4cccs4)cc3C(=O)N([C@H](C)CO)C[C@H]2C)cc1 | -81* | -2
COc1cccc(NC(=O)Nc2ccc3c(c2)C(=O)N(C)C[C@@H](OC)[C@H](C)CN[C@@H](C)CO3)c1 | -87* | .
Cc1ccc(S(=O)(=O)N(C)C[C@@H]2Oc3c(NC(=O)c4nc5ccccc5s4)cccc3C(=O)N([C@@H](C)CO)C[C@H]2C)cc1 | -85* | 0
Cc1ccc(S(=O)(=O)N(C)C[C@@H]2Oc3ccc(NS(=O)(=O)c4ccc(Cl)cc4)cc3CC(=O)N([C@@H](C)CO)C[C@@H]2C)cc1 | -81* | 3
C[C@@H]1CCCCO[C@@H](CN(C)C(=O)c2ccccc2)[C@H](C)CN([C@@H](C)CO)C(=O)c2cc(NS(=O)(=O)c3cccs3)ccc2O1 | 24 | 4
COc1ccc2c3c(n(C)c2c1)[C@@H](CO)N(C(=O)c1ccc(F)cc1)CC31CN(CC2CCOCC2)C1 | -88* | -7
C[C@H]1CN([C@@H](C)CO)C(=O)c2c(c3ccccc3n2C)-c2ccccc2CO[C@@H]1CN(C)Cc1cccc2c1OCCCO2 | -80 | 8
Cc1ccc(S(=O)(=O)N(C)C[C@H]2Oc3c(NC(=O)c4nc5ccccc5s4)cccc3C(=O)N([C@@H](C)CO)C[C@@H]2C)cc1 | -66 | -2
CN(C)CC(=O)Nc1ccc2c(c1)[C@H]1C[C@@H](CC(=O)N3CCOCC3)O[C@@H](CO)[C@H]1O2 | -12 | 0
CC(C)CC#Cc1ccc([C@@H]2[C@@H](CO)N3CCCCN(S(=O)(=O)Cc4ccccc4)C[C@@H]23)cc1 | -83* | -4
N#C[C@H]1[C@@H](c2ccc(C#Cc3ccccc3F)cc2)[C@@H](CO)N1C(=O)C1CCCC1 | -89* | -14
O=C(NC1CCCCC1)N1CC(=O)N2[C@H](C1)[C@@H](c1ccc(-c3ccccc3)cc1)[C@@H]2CO | 4 | -19
C[C@H](CO)N1C[C@H](C)[C@@H](CN(C)S(C)(=O)=O)Oc2c(NC(=O)CCCCCC(=O)Nc3ccccc3N)cccc2C1=O | 68 | -2
COc1ccc(S(=O)(=O)N(C)C[C@@H]2Oc3ncc(-c4cc5ccccc5o4)cc3C(=O)N([C@H](C)CO)C[C@@H]2C)cc1 | -86* | 5
C[C@@H]1CCCCO[C@H](CN(C)C(=O)Nc2ccc3c(c2)OCO3)[C@@H](C)CN([C@@H](C)CO)C(=O)c2cc(NC(=O)C3CCCCC3)ccc2O1 | -64 | -1
C[C@@H]1CN([C@@H](C)CO)C(=O)c2cccc(NC(=O)c3nc4ccccc4s3)c2O[C@H]1CN(C)C(=O)Nc1ccc(C(F)(F)F)cc1 | -90* | -1
N#Cc1ccc(-c2ccc3c(c2)[C@@H]2[C@@H](CCN2Cc2cncnc2)[C@@H](CO)N3)cc1 | -35 | -13
CN(C)CCCNC(=O)C[C@@H]1CC[C@@H]2[C@@H](COc3ccc(NC(=O)c4cccc(F)c4)cc3C(=O)N2C)O1 | 10 | -5
SMILES | Pf Dd2 inh | C diff HTS
COc1ccc2c3c([nH]c2c1)[C@H](CO)N(C(=O)NC(C)C)CC31CN(C(=O)c2ccccn2)C1 | -17 | .
C[C@H](CO)N1C[C@H](C)[C@H](CN(C)CC2CC2)Oc2cc(C#CC3CC3)ccc2S1(=O)=O | -33 | .
COc1ccc2c3c(n(C)c2c1)[C@H](CO)N(C(=O)c1ccc(F)cc1)CC31CN(CC2CC2)C1 | -58 | 6
C[C@@H]1CN([C@@H](C)CO)C(=O)c2cc(NS(=O)(=O)c3cccs3)ccc2O[C@@H](C)CCCCO[C@@H]1CN(C)S(=O)(=O)c1ccc(F)cc1 | -83* | 26
C[C@@H]1CCCCO[C@H](CN(C)Cc2ccccc2)[C@H](C)CN([C@@H](C)CO)C(=O)c2cc(NC(=O)C3CCCCC3)ccc2O1 | -4 | -1
COc1ccc(C#Cc2cnc3c(c2)C(=O)N([C@H](C)CO)C[C@H](C)[C@H](CN(C)C(=O)c2ccccc2F)O3)cc1 | -84* | 10
COc1ccc(C#Cc2ccc([C@H]3[C@@H](CO)N4CCCCN(C(=O)Nc5ccccc5F)C[C@@H]34)cc2)cc1 | -79 | -8
CC(C)NC(=O)N(C)C[C@H]1Oc2c(NC(=O)c3nc4ccccc4s3)cccc2C(=O)N([C@@H](C)CO)C[C@H]1C | -72 | -3
Cc1noc(C)c1NC(=O)Nc1ccc2c(c1)CC(=O)N([C@H](C)CO)C[C@@H](C)[C@H](CN(C)Cc1ccncc1)O2 | 9 | 4
C[C@H](CO)N1C[C@H](C)[C@H](CN(C)Cc2ccc(C(=O)Nc3ccccc3N)cc2)Oc2c(NS(=O)(=O)c3ccc(Cl)cc3)cccc2C1=O | -89* | 9
C[C@H](CO)N1C[C@H](C)[C@H](CN(C)C(=O)Nc2cccc3ccccc23)OCCCC[C@H](C)Oc2ccc(NC(=O)Cc3ccccc3)cc2C1=O | -82* | 11
COc1ccc(NC(=O)Nc2ccc3c(c2)C(=O)N([C@@H](C)CO)C[C@@H](C)[C@H](CN(C)C(=O)Cc2ccccc2)OCCCC[C@H](C)O3)cc1 | -9 | 7
COc1ccc2c3c([nH]c2c1)[C@H](CO)N(S(=O)(=O)c1ccc(C)cc1)CC31CCN(C(=O)Cc2cccnc2)CC1 | -86* | 13
O=C(Nc1cc(F)ccc1F)N1CCCCN2[C@H](C1)[C@H](c1ccc(C3=CCCCC3)cc1)[C@@H]2CO | 6 | 11
CCC(=O)N1[C@H](CO)[C@H](c2ccc(C3=CCCC3)cc2)[C@H]1CNC1CCCC1 | -78 | -3
C[C@@H]1CN([C@H](C)CO)C(=O)c2c(c3ccccc3n2C)-c2ccccc2CO[C@H]1CN(C)S(=O)(=O)c1ccccc1 | -75 | .
C[C@H](CO)N1C[C@H](C)[C@@H](CN(C)C(=O)c2ccc(F)cc2)Oc2ncc(-c3ccncc3)cc2C1=O | -2 | 2
